Source: PubChem BioAssay
An excerpt weighted towards active compounds, which were near 2.8% of everything screened.
AHR act: human AHR activation; actives 2.5% (n = 320,000); AHR-responsive luciferase reporter cells, luminescence; P35869; activation, % at 5 µM; in the data active means activation above about 47%;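 further: 0% = vehicle wells and 100% = reference agonist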
Platelet DG rel: platelet dense granule release activity; human platelet-rich plasma, SFLLRN dense granule ATP release, luminescence; inhibition, %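 (compounds screened at 7.5 µM in platelet-rich plasma)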; actives 0.22% (n = 300,000);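 active means mean replicate score, as percent of positive control, at or above 50; inconclusive means mean below 50 but at least one replicate at or above 50; inactive means mean and every replicate below 50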
PolyA inhibitor: inhibitors of polyadenylation in S. cerevisiae. S. cerevisiae SKY197-pL101 polyadenylation reporter, beta-gal luminescence; efflux-impaired pdr1/pdr3 knockout yeast; score 100 = 6 SD above DMSO. activity score, % at 12 µM. actives 0.02% (n = 300,000);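 active means lowest replicate activity score at least 50, where 100 means six control SD above control mean; inconclusive means lowest score under 50 but half or more replicates reach 50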;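 further: yeast exposed to compound for 9 h at 30 °C; higher score means more reporter readthrough which indicates perturbed polyadenylation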
pCIP destab: p/CIP protein destabilization | Q05BA5 | F442A p/CIP-EGFP cells, EGFP fluorescence, 16 h | decrease of EGFP signal, % at 10 µM | actives 0.01% (n = 290,000) | AID 1984;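 active means EGFP signal decrease of at least 30% at 10 µM or well 3 SD below plate mean, unless failing retest; inactive means the rest, including hits failing retest or dose response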
Target sequence (Q05BA5 1-1403): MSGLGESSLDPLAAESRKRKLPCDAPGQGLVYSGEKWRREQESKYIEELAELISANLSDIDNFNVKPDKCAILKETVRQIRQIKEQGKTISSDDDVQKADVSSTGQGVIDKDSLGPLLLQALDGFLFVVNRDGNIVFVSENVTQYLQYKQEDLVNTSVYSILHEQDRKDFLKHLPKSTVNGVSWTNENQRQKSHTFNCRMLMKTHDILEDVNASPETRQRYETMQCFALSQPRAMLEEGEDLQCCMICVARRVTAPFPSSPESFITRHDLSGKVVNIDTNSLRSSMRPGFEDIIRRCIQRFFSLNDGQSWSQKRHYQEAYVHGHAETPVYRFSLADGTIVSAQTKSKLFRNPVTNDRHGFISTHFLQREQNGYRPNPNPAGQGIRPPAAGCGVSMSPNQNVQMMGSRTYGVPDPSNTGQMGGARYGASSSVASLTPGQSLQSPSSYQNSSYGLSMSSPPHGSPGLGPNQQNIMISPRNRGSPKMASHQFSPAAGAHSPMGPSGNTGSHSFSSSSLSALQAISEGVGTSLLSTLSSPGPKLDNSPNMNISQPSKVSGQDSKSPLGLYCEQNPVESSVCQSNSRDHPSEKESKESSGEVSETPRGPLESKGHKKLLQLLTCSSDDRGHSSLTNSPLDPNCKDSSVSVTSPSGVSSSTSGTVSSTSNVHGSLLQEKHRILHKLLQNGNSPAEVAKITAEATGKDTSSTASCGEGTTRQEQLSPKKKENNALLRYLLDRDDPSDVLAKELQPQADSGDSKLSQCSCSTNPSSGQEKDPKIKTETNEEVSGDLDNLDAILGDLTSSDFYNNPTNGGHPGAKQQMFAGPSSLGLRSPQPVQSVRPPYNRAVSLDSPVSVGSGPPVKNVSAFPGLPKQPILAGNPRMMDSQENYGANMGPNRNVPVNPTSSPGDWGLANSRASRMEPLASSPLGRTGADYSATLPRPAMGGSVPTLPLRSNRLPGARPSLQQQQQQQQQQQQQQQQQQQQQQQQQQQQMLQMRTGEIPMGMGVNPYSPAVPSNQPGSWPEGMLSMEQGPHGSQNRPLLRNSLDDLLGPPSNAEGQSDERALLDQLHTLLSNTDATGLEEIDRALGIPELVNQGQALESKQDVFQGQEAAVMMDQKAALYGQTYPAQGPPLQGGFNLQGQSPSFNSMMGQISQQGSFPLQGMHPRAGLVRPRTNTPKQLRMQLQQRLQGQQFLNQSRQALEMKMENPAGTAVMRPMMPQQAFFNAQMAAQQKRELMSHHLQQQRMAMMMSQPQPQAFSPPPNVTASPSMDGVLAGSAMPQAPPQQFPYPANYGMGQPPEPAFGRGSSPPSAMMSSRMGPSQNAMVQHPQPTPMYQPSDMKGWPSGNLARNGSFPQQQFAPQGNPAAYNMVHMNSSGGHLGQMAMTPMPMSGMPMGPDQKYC
HIF activator: HIF pathway transcriptional activation; activation, % at 7.5 µM (by protocol); actives 0.32% (n = 300,000); AID 1910; U2OS HRE-luciferase reporter, luminescence; normalized: DMSO 0%, desferrioxamine 100%;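 active means mean activation of at least 10% of the iron chelator positive control signal, with at least half of replicates also reaching 10%; inconclusive means mean and replicate majority disagree about reaching 10%; inactive means mean and most replicates under 10%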
Numbers without * were called inactive; u = inconclusive; x = no result shown.

SMILES	AHR act	Platelet DG rel	PolyA inhibitor	pCIP destab	HIF activator
COc1cc(N/C(N)=N/c2nc(C)cc(C)n2)cc(OC)c1	65*	1	-9	8	1
CCOc1ccccc1NC(=O)NC(C)c1ccc2c(c1)OCO2 (stereo unspecified)	58*	-2	2	-15	0
O=C(CSc1nnc(NC(=O)c2ccc(F)cc2F)s1)NC1CCCC1	2	13	8	-12	1
CC(C)CNC(=O)CSc1n[nH]c(=O)n1CCc1ccccc1	2	-2	-2	-3	-3
CCOC(=O)c1[nH]c2ccccc2c1NC(=S)Nc1ccccc1	49*	-17	7	4	2
CC1CCCC/C1=N\NC(=S)Nc1ccccc1 (stereo unspecified)	60*	3	-2	-3	5
O=C(Nc1ccc(C(=O)O)cc1)/C(=C\c1ccco1)NC(=O)c1ccco1	1	13	-6	-4	0
COc1ccc(Br)cc1C(=O)Nc1ccc(Cc2ccncc2)cc1	59*	-9	2	-14	0
O=C(Nc1cccc2nsnc12)c1ccc(-c2ccc(Br)cc2)o1	49*	-4	0	-8	1
COC(=O)N/N=C/c1cn(Cc2ccc(Cl)cc2Cl)c2ccccc12	71*	-44	5	-3	0
Cc1cc(C(=O)COc2ccccc2C(N)=O)c(C)n1C1CC1	-9	4	-6	-5	2
COc1ccc(NC(=O)c2ccco2)cc1NC(=O)c1ccc(Br)o1	58*	2	12	-2	0
O=C(COC(=O)CNC(=O)c1ccc(Cl)c([N+](=O)[O-])c1)NC(=O)c1ccccc1	57*	-3	2	9	0
S=C(Nc1ccccc1)Nc1nc2ccccc2n1CCOc1ccc(Cl)cc1	55*	-39	24	2	0
O=C(NCCc1ccccc1)c1nc2nc(-c3cccs3)cc(C(F)(F)F)n2n1	77*	1	-4	-18	2
COc1ccc(C(CC(=O)Nc2ccccn2)N2Cc3ccccc3C2=O)cc1OC (stereo unspecified)	0	4	-26	-6	1
CC(C)CNC(=S)N(Cc1ccco1)Cc1cc2cc3c(cc2[nH]c1=O)OCCO3	54*	4	3	1	0
CC(=O)Nc1cccc(Oc2ncnc3scc(-c4ccc(C(C)C)cc4)c23)c1	24	3	14	-6	-1
COc1ccc(Nc2ccc(N3C(=O)CCCC3=O)cc2[N+](=O)[O-])c(OC)c1	2	-4	9	-1	-1
Cc1c(C(=O)Nc2nc3ccccc3[nH]2)oc2c(Cl)cccc12	66*	3	6	-9	1
Cc1ccccc1NC(=O)COc1coc(CN2CCN(c3ccccc3)CC2)cc1=O	-3	1	-3	x	0
O=C(COc1ccccc1)NNc1nc2c(F)cccc2s1	22	0	24	-15	0
COc1ccccc1N1CSC2=C(C#N)C(c3ccc(SC)cc3)CC(=O)N2C1 (stereo unspecified)	0	-1	-9	-3	0
CCS(=O)(=O)c1ccc(-c2cccc(NC(=O)COc3ccc(Cl)cc3)c2)nn1	-1	-8	20	-3	0
S=C(N/N=C/c1ccccc1Cl)Nc1ccccc1	62*	-1	-18	-2	3
SMILES	AHR act	Platelet DG rel	PolyA inhibitor	pCIP destab	HIF activator
Cc1ccc(N=C2NC(=O)/C(=C/c3cn(C)c4ccccc34)S2)cc1C	2	x	x	-49	x
CN(C)Cc1c(C(=O)Nc2ccccc2)[nH]c2ccccc12	72*	0	7	x	3
O=C(NCCc1c[nH]c2ccccc12)c1cncc(Br)c1	49*	15	-3	2	0
CCCOc1ccc(-c2cc(C(=O)NCC3CCCO3)c3ccccc3n2)cc1 (stereo unspecified)	51*	12	3	-6	0
Cn1c(=N)n(CC(=O)c2ccc(F)cc2)c2ccccc21	65*	x	12	1	-3
O=C(Nc1ccc2c(c1)oc1ccc(S(=O)(=O)N3CCCC3)cc12)C1CC1	-6	5	-16	-18	0
O=C(NC(CSCc1ccccc1)C(=O)N/N=C/c1ccc(O)cc1O)c1ccc([N+](=O)[O-])cc1 (stereo unspecified)	5	9	-3	-23	42*
Clc1ccc(-c2nnc(-c3ccccc3)c(-c3c[nH]c4ccccc34)n2)cc1	51*	3	-18	-14	0
CCCCC(=O)Nc1ccccc1C(C)C	-3	2	6	-23	0
COc1ccc2[nH]c(-c3cccc(F)c3)cc(=O)c2c1	58*	0	1	-21	5
Cc1ccc(C(=O)Nc2cc3ccccc3oc2=O)cc1	-8	50*	0	14	-2
O=C(C1=NN[C@@H]2C(=O)N(c3cccc(C(F)(F)F)c3)C(=O)[C@H]12)c1ccc2ccccc2n1	29	16	-5	6	1
CC1Cc2ccccc2N1C(=O)c1ccc2nccnc2c1 (stereo unspecified)	x	-2	-18	-18	-1
CN(CC(=O)Nc1ccccc1C(F)(F)F)C(=O)C1=COCCO1	-2	-7	0	x	0
c1ccc(Nc2nc(NCC3CCCO3)c3ccccc3n2)cc1 (stereo unspecified)	12	4	-12	4	0
O=c1[nH]c(-c2ccccn2)nc2sc(-c3ccccc3)cc12	x	1	-32	-5	72*
COc1ccc2c(c1)C(=NNC(=O)c1ccccn1)c1cc(OC)ccc1-2	52*	-1	-8	-16	0
CCCNC(=O)c1ccc(COc2cccc3ccccc23)o1	31	2	-21	-1	-1
O=C(NC1CC1)C1CCN(C2CCN(C(=O)c3c(F)cccc3Cl)CC2)CC1	0	-3	-9	-1	0
CCOc1ccccc1NC(=O)c1ccc2c(c1)C(=O)N(CC(C)C)C2=O	50*	10	-12	-5	0
CCn1c(=O)cc(N2CCN(Cc3ccccc3)CC2)[nH]c1=O	-1	53*	-13	7	0
COc1cccc(OCC(O)CN2CCN(CCN3C(=O)c4cccc5cccc(c45)C3=O)CC2)c1 (stereo unspecified)	-9	-4	11	1	0
Cc1nc2ccc(S(=O)(=O)Nc3cc(-c4nc5cccnc5s4)ccc3C)cc2s1	53*	4	14	2	3
Cc1cc(NCc2ccccn2)n2ncc(-c3ccc(Cl)cc3)c2n1	76*	-3	-47	-6	4
CC(=O)Nc1nc2ccccc2n1CCOc1ccccc1Cl	9	2	-15	1	u
CCn1cc(Br)c(C(=O)Nc2nccs2)n1	57*	-2	1	0	1
C/C(=N\NC(=O)c1ccc2c(c1)OCCO2)c1ccccc1	11	71*	-1	-4	1
NS(=O)(=O)c1cc(C(=O)Nc2ccc3c(c2)CCC3)ccc1Cl	17	-4	-18	3	3
COc1cc(OC)cc(C(=O)Nc2cccc3nc(C)ccc23)c1	x	-1	-1	3	-1
Cc1nccc(-c2ccc3c(c2)OCO3)n1	58*	-1	17	-1	0
